Compounds with a hit are over-represented: about 4.9% of the library has one in this group of screens.
Mdm2 MdmX PPI = inhibitors of human Mdm2/MdmX interaction. O15151+Q00987. SaOS-2 split-luciferase Mdm2/MdmX complementation, luminescence. inhibition, % at 8 µM. 330,000 tested, 3% active. AID 485346;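 active = inhibition of at least 50% at 8 µM in the primary screen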
Beta apoptosis = blocks beta cell apoptosis; INS-1E cytokine-induced death, ATP luminescence, 48 h; percent of positive-control rescue, neutral wells zero; protection from apoptosis, % (no concentration beside the values); 300,000 tested, 0.8% active; AID 435005;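 active = Every replicate reaches about 75%, or at least half do and their mean reaches it too, limit read from the data; inconclusive = At least half of replicates reach the limit but their mean does not; inactive = Under half of replicates reach the limit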;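 note: higher means more ATP so stronger rescue from cytokine killing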
PP1 inh = blocks human PP1-alpha phosphatase, a PP5 counter-screen. P62136. purified PP1alpha, OMFP fluorescence. inhibition, % at 6.7 µM. 320,000 tested, 0.9% active;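 active = inhibition above the mean inhibition of all tested compounds plus 3 SD, computed separately for each screening campaign, cut at about 15% in these data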
CSC inhib = cancer stem cell inhibition; 300,000 tested, 1.1% active; inhibition, % at 7.5 µM; cancer stem cell-like cells viability, luminescence; in the data active = inhibition above about 75%; inconclusive = no clear call, values can overlap the other calls; tested in HMLE shEcad cells
Calb FLC = C. albicans growth modulation with fluconazole; C. albicans CaCi-2 (fluconazole-resistant clinical isolate) + fluconazole, Alamar Blue growth, 48 h; growth inhibition, % (test concentration not listed); 300,000 tested, 0.57% active; AID 1979;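 active = growth inhibition above about 58% in most replicates, limit read from the data, passing the limit was not always enough; inconclusive = exactly half the replicates above a set limit; inactive = most replicates below a set limit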;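 note: all wells also contain fluconazole at 8 µg/ml as a sub-toxic cotreatment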
PP5 primary = blocks human protein phosphatase 5 activity. P53041. 320,000 tested, 0.18% active. inhibition, % at 6.7 µM. purified PP5c, OMFP substrate fluorescence;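 active = inhibition above the campaign's mean inhibition across all tested compounds plus 3 SD, cut at about 9.5% in these data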
Target sequence (P53041 whole entry, looked up): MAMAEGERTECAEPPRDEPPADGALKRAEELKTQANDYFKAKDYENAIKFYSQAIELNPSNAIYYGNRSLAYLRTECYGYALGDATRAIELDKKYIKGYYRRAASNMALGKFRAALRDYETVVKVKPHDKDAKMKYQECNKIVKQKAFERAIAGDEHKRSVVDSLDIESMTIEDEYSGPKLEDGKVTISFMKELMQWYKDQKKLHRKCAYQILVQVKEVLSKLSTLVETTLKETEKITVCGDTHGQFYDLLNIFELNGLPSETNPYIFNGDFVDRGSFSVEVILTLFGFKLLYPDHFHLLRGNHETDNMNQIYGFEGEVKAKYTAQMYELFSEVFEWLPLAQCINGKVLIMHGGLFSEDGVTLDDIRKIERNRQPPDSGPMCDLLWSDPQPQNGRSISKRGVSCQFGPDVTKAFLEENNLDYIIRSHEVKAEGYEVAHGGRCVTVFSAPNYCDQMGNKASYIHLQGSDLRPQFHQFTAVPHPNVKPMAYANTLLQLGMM
Mdm2 MdmX conf = confirmation of human Mdm2/MdmX interaction inhibitors; shares compounds with Mdm2 MdmX PPI; Mdm2-MdmX binding, luminescent assay; inhibition, % at 8 µM; 10,000 tested, 55% active; AID 489028; in the data active = inhibition above about 40%
FLuc counter = inhibits full-length luciferase, flagging false Mdm2/MdmX hits | AID 504607 | SaOS-2 full-length luciferase counterscreen, luminescence | shares compounds with Mdm2 MdmX PPI | inhibition, % at 8 µM | 6,200 tested, 77% active;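 active = mean inhibition at 8 µM reaching about 37%, which flags the compound as non-specific, limit read from the data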;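 note: p53-null SaOS-2 cells with luciferase driven by a doxycycline-inducible promoter; compound on cells about two nights before reading with doxycycline added after day one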
A number is an active result; . = inactive; ? = inconclusive; / = not tested or not shown.

SMILES | Mdm2 MdmX PPI | Beta apoptosis | PP1 inh | CSC inhib | Calb FLC | PP5 primary | Mdm2 MdmX conf | FLuc counter
COC(=O)[C@@H]1CCCN1Cc1nc(Cc2ccc(OC)c(OC)c2)no1 | . | . | . | . | . | . | / | /
Oc1ccccc1C=NC(c1ccccc1)C(O)c1ccccc1 (stereo not drawn) | . | . | . | . | . | . | / | /
O=C(c1ccccc1)c1ccc(NCCCn2ccnc2)c([N+](=O)[O-])c1 | . | . | . | . | . | . | / | /
COc1ccc(C(=O)NNC(=O)c2ccc3ccccc3n2)cc1 | 63 | . | . | . | / | . | 53 | 53
COc1ccc(C2CN=NC23CCc2ccccc2C3=O)cc1 (stereo not drawn) | 66 | . | . | . | . | . | 53 | 89
COC(=O)c1cc(-c2ccc(Cl)cc2)n(-c2ccc(S(N)(=O)=O)cc2)n1 | . | . | . | . | . | . | / | /
COCCCn1c(SCC(=O)NC2CCS(=O)(=O)C2)nnc1-c1ccc(Cl)cc1 (stereo not drawn) | . | . | . | . | / | . | / | /
CC(CN1CCCCC1)OC(=O)C(C)(c1ccccc1)c1ccccc1 (stereo not drawn) | . | . | . | . | . | . | / | /
COc1ccc2nc(N3C(=O)/C(=C/c4ccccc4)NC3=S)sc2c1 | 54.1 | . | . | . | . | . | . | /
CCCn1nnc(NC(=O)c2ccc3ccccc3c2)n1 | . | . | . | . | . | . | / | /
Cc1cccc(C)c1NC(=O)CN(C1CCCCC1)S(C)(=O)=O | . | . | . | . | . | . | / | /
O=c1oc2ccc3ccccc3c2cc1-c1nc2ccccc2o1 | . | . | . | . | . | . | / | /
O=C(CCC1CCCN(c2ncccn2)C1)NCc1ccc(F)c(F)c1 (stereo not drawn) | . | . | . | . | . | . | / | /
CC1CCCN(c2ncnc3c2cnn3-c2ccccc2)C1 (stereo not drawn) | 52 | . | . | . | . | . | 52 | 192
COc1ccc(-c2oc3ccc(-c4ccc(OC)nc4)cc3c2C#CC2(O)CCCCC2)cc1 | 64 | . | . | / | . | . | . | /
O=C(CCN1C(=O)/C(=C/c2ccccc2F)SC1=S)NCCc1ccc(O)cc1 | 71 | / | . | . | . | . | 53 | .
COc1ccc(-c2nc(C(=O)NCC3CCCO3)cc3c2[nH]c2ccccc23)cc1 (stereo not drawn) | . | / | . | . | . | . | / | /
COc1ccc(-c2oc3ccc(-c4ccc5c(c4)OCO5)cc3c2C#CC2(O)CCCCC2)cc1 | 65 | / | . | . | . | . | . | /
COc1cc(OC)c(N(C)S(=O)(=O)c2cccc(C(=O)Nc3nccs3)c2)cc1Cl | . | . | / | . | / | / | / | /
Cc1cccc(Nc2nc(Cl)ncc2F)c1C | . | . | . | . | . | . | / | /
CCN1CCN(Cc2ccc(NC(=O)c3cc(NC(=O)c4cc5cccc(OC)c5o4)cc(OC)c3)cc2C(F)(F)F)CC1 | 98 | . | . | / | . | . | . | /
CC(C)n1c(/C=C/[C@@H](O)C[C@@H](O)CC(=O)O)c(-c2ccc(F)cc2)c2ccccc21 | 59.0 | . | . | . | . | . | 49.5 | 107.9
CC1c2ccccc2SC(CCCN(C)C)c2ccccc21 (stereo not drawn) | 52 | . | . | . | . | . | . | /
Cc1ccc(-c2csc(NC(=O)C[n+]3cc(-c4ccc(C)cc4)n4c3CCC4)n2)cc1 | 56 | . | . | . | . | . | . | /
O=C(NCC1CCCO1)c1cc2c([nH]c3ccccc32)c(-c2cccc(Br)c2)n1 (stereo not drawn) | 62.1 | . | . | . | . | . | . | 63.3
SMILES | Mdm2 MdmX PPI | Beta apoptosis | PP1 inh | CSC inhib | Calb FLC | PP5 primary | Mdm2 MdmX conf | FLuc counter
Cc1cc(N=NC(=O)c2ccccc2)ccc1O | . | . | . | . | / | . | / | /
C[C@H]1CN([C@@H](C)CO)C(=O)c2cccc(NC(=O)C3CC3)c2O[C@H]1CN(C)C(=O)Nc1ccc2c(c1)OCO2 | . | . | / | . | / | / | / | /
O=C(Nc1cccc(Cl)c1)C1C2CCC3C(CCC21)C3(Cl)Cl (stereo not drawn) | 69 | . | . | . | . | . | . | /
Cc1cccc(/N=C/c2c(O)n(Cc3ccc4c(c3)OCO4)c(=O)c3ccccc23)n1 | 53 | . | . | . | . | . | . | /
COc1ccc(-c2csc(NC(=S)NC(=O)/C=C/c3ccccc3)n2)cc1Br | 55 | . | . | . | . | . | . | /
COc1ccccc1/C=C1\SC(=S)N(CCC(=O)NCCc2ccc(O)cc2)C1=O | 60 | / | . | . | . | . | . | 69
COc1cc(C(=O)Nc2ccccc2C(=O)Nc2ccccn2)cc(OC)c1OC | 63 | . | . | . | . | . | 52 | 47
O=C(CN1CCC(NC(=O)Cc2ccccc2)CC1)Nc1ccccc1Br | . | . | . | . | . | . | / | /
Cc1ccc(C(=O)c2cc([N+](=O)[O-])ccc2N2CCCCC2)cc1 | 53 | . | . | . | . | . | 65 | 96
CC(=O)Oc1ccc(C(=O)Nc2cccc3c2CCCC3)cc1 | . | . | . | . | . | . | / | /
CC1(C)Cc2c(c(N3CCCC3)nc3sc4c(N5CCNCC5)ncnc4c23)CO1 | 58 | / | . | . | . | . | . | /
CSc1nc(O)cc(=O)n1-c1ccc(F)cc1 | . | . | . | . | . | . | / | /
Cc1cc(C)nc(SCC(=O)Nc2ncc(Cc3ccc(Cl)c(Cl)c3)s2)n1 | 52 | . | . | . | . | . | . | /
O=C(Nc1cccc2ncccc12)c1ccc([N+](=O)[O-])o1 | . | . | . | / | . | . | / | /
C1=CC2=NC34CCCCC3CC3=C(CCCC3)N4C2=CC1=NC1CCCCC1 (stereo not drawn) | 100 | . | . | . | . | . | 78 | 38
CS(=O)(=O)c1ccc(C(=O)OCC(=O)NC(=O)C2COc3ccccc3O2)cc1[N+](=O)[O-] (stereo not drawn) | 51 | . | / | . | / | / | . | /
Clc1ccc(CN(Cc2ccccc2)C(c2cccs2)c2nnnn2C2CCCC2)cc1 (stereo not drawn) | . | . | . | . | . | . | / | /
COc1ccc(-c2cc3c(=O)n(CC(=O)Nc4ccc(C(C)=O)cc4)ncn3n2)cc1 | 58 | . | . | . | . | . | . | 105
O=C(Nc1cccc(Cl)c1)c1cc2c(=O)n3ccccc3nc2s1 | 55.6 | . | . | . | . | . | . | /
Cc1ccc(NC(=O)c2ccc(=O)[nH]c2)cc1S(=O)(=O)N1CCCCCC1 | . | . | / | / | / | / | / | /
CCOc1ccc(N/C(N)=N/c2nc(CSc3nnc(C)s3)cc(=O)[nH]2)cc1 | 67 | . | . | ? | . | . | 56 | 81
COc1cccc(/C=N\NC(=O)c2ccc(Cn3cc(Br)c([N+](=O)[O-])n3)o2)c1O | 59 | 96 | . | . | 102 | . | 74 | 43
N#Cc1c(-c2c(Cl)cccc2Cl)noc1/C=C/Nc1ccc(C(=O)O)cc1 | . | . | . | . | . | . | / | /
COc1cc2c(O)c3c(c(-c4ccc5c(c4)OCO5)c2cc1OC)C(=O)OC3 | 73 | . | . | 91 | 82 | . | 72 | .

Source: PubChem BioAssay
